48 compounds from PubChem BioAssay AID624287 (National Center for Advancing Translational Sciences (NCATS), 2012) can be followed below.

Hit rate of the full screen: of about 340,000 compounds, about 420 (0.12%) were called active. About 10% were inconclusive and are not listed. Shown is part of a subset that was picked to be rich in actives. A number with no mark means an inactive call. Calls follow the shape of the dose curve; as a rule, active = well fitted activation curve with a large enough effect; inconclusive = small, poorly fitted or top-dose-only effect, or another doubt; inactive = no such curve, though single readings can be large or run the other way; cell line not stated here.
Potency is read from the fitted curve at half-maximal effect.

The nature of the assay: qHTS for Agonist of gsp, the Etiologic Mutation Responsible for Fibrous Dysplasia/McCune-Albright Syndrome: qHTS. Also: nearly all actives have a fitted effect of over 60% in size.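 As to activation (cAMP increase): phosphodiesterase inhibitor Ro 20-1724 added with compounds to block cAMP breakdown.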 To be noted: gsp mutant cells, cAMP HTRF, 30 min; series mostly up to 76.9 µM; activation (cAMP increase): at the top concentration. From the text:
McCune-Albright syndrome (MAS) is a rare disease caused by somatic mutations in Gsgsp), a widely expressed protein central in signal transduction from G-coupled protein receptors (GPCRs). The disease symptoms are diverse, owing to the fact that the patients are mosaics with varying degrees of tissue involvement. Greater than 90% of the mutations in Gs in MAS occur at the R201 position and are equally divided between R201H and R201C. The R201 residue is central in the intrinsic GTPase activity of Gs and the H and C mutations lead to loss of, or impairment of, the GTPase activity. The intrinsic GTPase activity is necessary to terminate the interaction between Gs and adenylate cyclase, and to terminate the cAMP-mediated signaling of the given GPCR pathway. Thus, these activating mutations lead to ligand-independent activation of GPCR pathways. The tissue phenotype is determined by the role of Gs in the function of a given cell, and excess Gs/cAMP signaling in that cell. For example, pituitary somatotrophs overproduce growth hormone in a growth hormone releasing hormone-independent fashion, and gigantism/acromegaly ensues. Skeletal stem cells in the bone marrow behave as if they are under constant parathyroid hormone stimulation and fail to differentiate into osteoblasts and osteocytes, and proliferate as immature osteogenic cells and lead to the marrow fibrosis of fibrous dysplasia of bone. The goal of this project is to identify molecules with stimulatory activity at gsp mutations that will not only allow for in-depth study of the underlying molecular and cellular pathophysiology, but also serve as compounds from which drugs to treat FD/MAS can be developed NIH Chemical Genomics Center [NCGC] NIH Molecular Libraries Probe Centers Network [MLPCN] MLPCN Grant: IRP-FT-DE-2011-01 Assay Submitter (PI): Michael Collins, NIDCR
1.#Seed 2000 cells/well in 6 ul DMEM 10% FBS, 1% Pen/Strep, 0.5 mg/ml G418 2.#Incubate 16-24 hr at 37C, 5% CO2, 95% humidity 3.#Aspirate leaving 1 ul residual volume 4.#Dispense 5 ul/well DPBS + 1 mM CaCl2, 0.5 mM MgCl2, 0.05% BSA, 0.005% Tween 20 5.#Aspirate leaving 2 ul residual volume 6.#Dispense 23 nl/well compounds in DMSO 7.#Dispense 1 ul/well 300 uM Ro-20174 in DMEM 10% FBS 8.#Incubate 30 min at 37C, 5% CO2, 95% humidity 9.#Dispense 1.5 ul/well HTRF reagent: cAMP-d2 in lysis buffer 10.#Dispense 1.5 ul/well HTRF reagent: anti-cAMP antibody-K in lysis buffer 11.#Incubate 30 min at room temperature 12.#Detect HTRF signal using EnVision plate reader
For orientation: Quantitative high-throughput screening tests each substance at several concentrations.
Consider `O=C(c1ccc(CS(=O)Cc2ccccc2Cl)o1)N1CCN(c2ccccc2)CC1` (stereo not drawn), for which the “activation (cAMP increase)” value is -29.9% (inactive).

With `CC(=O)Nc1ccc(C=Cc2ccc([N+](=O)[O-])cc2)cc1`, the “activation (cAMP increase)” value is -3.38% (inactive).

Take `COc1ccc(Cl)cc1NC(=O)CN(C)C(=O)c1cn(-c2ccccc2)nc1-c1cccs1`: the “activation (cAMP increase)” value was 4.43% (inactive).

Regarding `CNc1nc(-c2ccccc2)cc(-c2ccccc2)n1`, the “activation (cAMP increase)” value is -29% (inactive).

Turning to `O=C(NC(=S)Nc1ccccc1C(=O)O)c1ccc(-c2ccc(Br)cc2)o1`, the Potency is 14.1 µM (active).

As to `Cc1cccn2c(=O)c3cc(C#N)c(=NC(=O)c4cccnc4)n(CC4CCCO4)c3nc12` (stereo not drawn), the “activation (cAMP increase)” value was 26.8% (inactive).

Consider `O=S1(=O)CCN(C2CCCCCCCCCCC2)CC1`, for which the “activation (cAMP increase)” value was -79.5% (inactive).

For `Cn1c(=O)c2cn(-c3cccc4ccccc34)cc2n(C)c1=O`, the activation (cAMP increase) is -9.96% [at 15.4 µM].

On to `O=C1C(=O)N(CCCN2CCOCC2)C(c2ccc([N+](=O)[O-])cc2)/C1=C(\O)c1ccc2c(c1)OCCO2` (stereo not drawn), for which the “activation (cAMP increase)” value is -0.162% (inactive).

In the case of `O=C(NCCN1CCOCC1)c1ccc2c(c1)N(Cc1cccc(Cl)c1)C(=O)c1ccccc1S2(=O)=O`, the “activation (cAMP increase)” value is -3.41% (inactive).

For `COc1ccc([C@H]2N[C@]3(CCCN(CC4CCCCC4)C3=O)[C@H]3C(=O)N(C)C(=O)[C@@H]23)cc1`, the “activation (cAMP increase)” value was 0.0546% (inactive).

For `CN(C(=O)COc1nnc(-c2cccs2)c(-c2cccs2)n1)c1ccccc1`, the “activation (cAMP increase)” value is -47.1% (inactive).

As for `CC(=NNC(N)=O)C1CC2CCC1CC2` (stereo not drawn), the “activation (cAMP increase)” value is 23.2% (inactive).

`CCN(CC)C(=O)c1sc2nc(-c3ccccc3)ccc2c1N`: the activation (cAMP increase) was -3.88% [at 15.4 µM].

Regarding `CN(C)C(CNC(=O)c1cc(Br)c(Br)s1)c1ccco1` (stereo not drawn), the “activation (cAMP increase)” value is -58.5% (inactive).

Regarding `CCCc1nc(SCC(=O)N2CCCC2)c2c(=O)n(C)c(=O)n(C)c2n1`, the “activation (cAMP increase)” value was 26% (inactive).

Take `COc1cccc(-n2c(=S)[nH]c3c(oc4ccccc43)c2=O)c1`: the Potency was 15.8 µM (active).

In the case of `O=C(Nc1ccc(S(=O)(=O)Nc2ncccn2)cc1)c1cncc(Br)c1`, the “activation (cAMP increase)” value was -25.9% (inactive).

For the compound `COc1ccc(-c2c3c(=O)n(C)c(=O)n(C)c3cn2NC(C)=O)cc1`, the “activation (cAMP increase)” value was 3.24% (inactive).

For the compound `Cc1ccc(S(=O)(=O)N(CCc2ccccc2)c2ccc3c(c2)C2CC3CCN2C(=O)OCc2ccccc2)cc1` (stereo not drawn), the “activation (cAMP increase)” value was -3.98% (inactive).

Take `C/[N+]([O-])=C\c1ccc([N+](=O)[O-])o1`: the Potency was 28.2 µM (active).

Take `CS(=O)(=O)c1sc2nc(-c3ccccc3)cc(-c3ccccc3)c2c1N`: the Potency is 7.08 µM (active).

`CSc1ncccc1C(=O)N1CCCC(Nc2ccc(F)c(F)c2)C1` (stereo not drawn): the “activation (cAMP increase)” value was 16.5% (inactive).

As to `CCOC(=O)c1cc(-c2sc(NC(=O)c3ccccc3)nc2C)n(Cc2ccccc2)n1`, the “activation (cAMP increase)” value was 1.49% (inactive).

As to `COc1ccc(OC)c(C(=O)NC2CCCc3c2cnn3-c2cc(C)cc(C)c2)c1` (stereo not drawn), the “activation (cAMP increase)” value is -55.3% (inactive).

With `CCN(CC)C(=O)C1=C(C)N(Cc2ccccc2)C(=O)C(CC(=O)NC(c2ccccc2)c2ccccc2)C1` (stereo not drawn), the “activation (cAMP increase)” value was -6.51% (inactive).

Consider `O=C(O)Cc1sc(-c2ccccc2)nc1-c1cccs1`, for which the Potency is 12.6 µM (active).

On to `CCOc1cc(/C=N/NC(=O)c2c(C)nc3ccc(Cl)cn23)ccc1O`, for which the “activation (cAMP increase)” value was -9.2% (inactive).

For the compound `COc1ccc(C(C)(C)C)cc1NC(=O)CN(C)C1=NS(=O)(=O)c2ccccc21`, the “activation (cAMP increase)” value was -29.4% (inactive).

For `CCCCCCn1c(=O)n2n(c1=O)C[C@]1(OC(=O)NCc3ccc(OC)c(OC)c3)CN(S(=O)(=O)c3ccc(C)cc3)C[C@]1(O)C2`, the “activation (cAMP increase)” value is -93.1% (inactive).

As to `CN(c1ccccc1)S(=O)(=O)c1ccc(C(=O)NCc2cccnc2)cc1`, the “activation (cAMP increase)” value is -7.68% (inactive).

Turning to `Cc1ccc(-c2ccc(C3=CC(=O)CC(C)(C)C3=O)cc2)cc1`, the “activation (cAMP increase)” value was -42% (inactive).

Consider `COc1ccccc1C(=O)NC(=S)Nc1ccc(N2CCOCC2)cc1`, for which the “activation (cAMP increase)” value is -479% (inactive).

Take `CC(C)CCOc1ccc(C(=O)Nc2cc(S(=O)(=O)N3CCOCC3)ccc2N2CCOCC2)cc1`: the “activation (cAMP increase)” value was -108% (inactive).

As to `COCCCn1c(C(=O)NC2CCCCC2)cc2c(=O)n3cccc(C)c3nc21`, the “activation (cAMP increase)” value is 27.2% (inactive).

On to `CC1(C2CC2)NC(=O)N(CC(=O)N2CCN(c3ccccc3F)CC2)C1=O` (stereo not drawn), for which the “activation (cAMP increase)” value is 0.197% (inactive).

On to `Cc1cc(Cl)ccc1C(=O)C1CCCN(C(=O)c2ccc3c(c2)OCO3)C1` (stereo not drawn), for which the “activation (cAMP increase)” value is 0.924% (inactive).

Take `O=C(CSc1ccc(Cl)cc1)NC1CC1`: the “activation (cAMP increase)” value is -72.4% (inactive).

For `c1ccc(Cn2nnc3c(NCC4CC4)ncnc32)cc1`, the “activation (cAMP increase)” value was 2.75% (inactive).

Take `O=NN(CCCl)C(=O)NCCc1cccc[n+]1[O-]`: the “activation (cAMP increase)” value was -40.6% (inactive).

With `COc1cc2ccc(C(C)=O)c(O)c2cc1OC`, the “activation (cAMP increase)” value was 15.1% (inactive).

In the case of `CSc1ncnc2c1ncn2CCCNCc1ccco1`, the “activation (cAMP increase)” value was -74.7% (inactive).

Take `COc1ccc(/C=C2\SC(=S)N(CCC(=O)N3CCOCC3)C2=O)cc1OC`: the “activation (cAMP increase)” value was -44.9% (inactive).

Take `COc1ccc2c(c1)CCCO[C@]21O[C@H](CCO)C[C@H](O)[C@H]1O`: the “activation (cAMP increase)” value was -64.1% (inactive).

Turning to `CC1(C)CC(=O)C=C(c2ccc(COC(=O)c3cc(F)cc(F)c3)cc2)C1=O`, the “activation (cAMP increase)” value was -119% (inactive).

In the case of `Cn1c(CCN2CCN(c3ccccn3)CC2)nc2cc(NS(=O)(=O)c3ccc(F)cc3)ccc21`, the “activation (cAMP increase)” value is -10.2% (inactive).

Turning to `CCc1ccc(S(=O)(=O)N/N=C\c2ccc([N+](=O)[O-])o2)cc1`, the “activation (cAMP increase)” value was -10.5% (inactive).

As for `COCOCCn1cc(CN2CCS(=O)(=O)N(Cc3ccc(-c4ccc(OC)cc4)cc3)C(CC(C)C)C2=O)nn1` (stereo not drawn), the “activation (cAMP increase)” value is -115% (inactive).
